About 11,000 (3.5%) of roughly 310,000 compounds were called active. Another 8% or so got no clear call; they are omitted. The sample as a whole holds a higher share of actives than the screen did. A number with no mark means an inactive call. Calls come from the whole dose curve; as a rule, active = well fitted inhibition curve with a large enough effect; inconclusive = small, poorly fitted or top-dose-only effect, or effect the other way; inactive = flat fitted curve, though single readings scatter.
Assay: VP16 counterscreen qHTS for inhibitors of ROR gamma transcriptional activity;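 note: Gal4-VP16 expression switched on by copper sulfate through the metallothionein promoter; nearly all actives have a fitted effect of over 50% in size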
Details: Drosophila S2 Gal4-VP16 UAS-luciferase, luminescence, 20 h; series mostly up to 53.6 µM; activity, negative = inhibition: at the top concentration
For `COc1cc(/C=N/N2CCN(c3ccccc3)CC2)ccc1OC(C)=O`, the “activity, negative = inhibition” value was 1.56%. With `CCCC[C@]12Cc3cc(OC)c(OC)cc3C(O1)C1=C(CC3(CCCCC3)OC1=O)O2` the activity, negative = inhibition was 7.46% [at 10 µM]. In the case of `C(=N\n1cnnc1)/c1cccnc1`, the “activity, negative = inhibition” value is reported as -11.9%. With `COc1ccc(Sc2nc(-c3ccccc3)ncc2OC)cc1` the “activity, negative = inhibition” value was 4.2%. For `Clc1cccc(CN2COc3c(cc(Cl)c4cccnc34)C2)c1`, the Potency was 1.41 µM (active). In the case of `COc1ccc(CCNc2nc(-c3cccc(NC(C)=O)c3)cs2)cc1OC`, the “activity, negative = inhibition” value is reported as 5.47%. In the case of `S=C(NCc1ccc(Cl)cc1)NC12CC3CC(CC(C3)C1)C2`, the Potency is reported as 3.16 µM (active). For `COc1ccc(C(=O)N2CCCC(C(=O)c3ccccc3OC)C2)cc1OC` (stereo not drawn), the “activity, negative = inhibition” value was 2.57%. With `COc1ccc(-n2c(=O)[nH]c3cc(C(=O)NCCc4ccc(OC)c(OC)c4)ccc3c2=O)c(OC)c1` the “activity, negative = inhibition” value was -6.3%. With `CCC(=O)Nc1nc2ccccc2n1Cc1ccccc1C` the “activity, negative = inhibition” value was -4.06%. For `COc1ccc(CN2CCNC(=O)C2CC(=O)NCc2cn[nH]c2-c2ccccc2)c(F)c1` (stereo not drawn), the “activity, negative = inhibition” value was -5.29%. For `O=C(CSc1ccc(-c2ccccn2)nn1)Nc1ccccc1`, the “activity, negative = inhibition” value was 8.15%. With `CNC[C@H](CC1CCCCC1)NC[C@H](NCCC1CCCC1)[C@H](C)O` the “activity, negative = inhibition” value was 0.758%. With `O=C(Nc1cccc([N+](=O)[O-])c1)Nc1ccc(Cl)cn1` the “activity, negative = inhibition” value was -8.42%. For `Cc1ccc(C)c(N2CCN(C(=O)CCCCCn3c(=S)[nH]c4ccc(N5CCOCC5)cc4c3=O)CC2)c1`, the Potency was 5.62 µM (active). With `C/C(=N\N(C)C)c1ccc(OCCOc2ccc([N+](=O)[O-])cc2)cc1` the “activity, negative = inhibition” value was -9.15%. For `CCOc1ccccc1/C=N/Nc1nc2ccccc2o1`, the Potency was 7.08 µM (active). For `COc1ccccc1CN1CCN(C(c2ccccc2)c2ccccc2)CC1`, the “activity, negative = inhibition” value was -11.1%. In the case of `CC/C(=N\NC(=S)NC(C)C)c1ccc(OC(F)F)cc1`, the “activity, negative = inhibition” value is reported as -4.95%. With `CCOC(=O)C(C)Sc1nc2ccccc2c(=O)n1CC1CCCCC1` (stereo not drawn) the “activity, negative = inhibition” value was 6.17%. In the case of `COC(=O)Cc1ccc(NC(=S)NCc2ccccc2)cc1`, the Potency is reported as 31.6 µM (active). With `O=C(NC(=S)N1CCc2ccccc21)c1ccco1` the Potency was 3.16 µM (active). For `O=C(NCCOc1cccnc1)c1ccc(OC2CCN(Cc3ccccn3)CC2)cc1`, the “activity, negative = inhibition” value was -2.29%. In the case of `Cc1ccccc1-n1cc(CNC(=O)C2CCC(=O)N(C3CC3)C2)cn1` (stereo not drawn), the “activity, negative = inhibition” value is reported as -2.71%. With `CCCNC(=O)CCc1c(C)nc2c(c(C)nn2-c2ccc(C)cc2)c1C` the “activity, negative = inhibition” value was -11.2%. With `Cc1ccc(S(=O)(=O)c2c[nH]c3ccc(C)cc3c2=O)cc1` the “activity, negative = inhibition” value was -3.91%. For `N#Cc1ccccc1NC(=O)c1ccc2c(c1)OCO2`, the “activity, negative = inhibition” value was 22.4%. For `CCCCCCCCn1c2c(c(=N)c3c1CCC3)CCCC2`, the Potency was 2.51 µM (active). In the case of `CC(C)N(Cc1ccccc1)C(=S)Nc1ccc(OC(F)F)cc1`, the “activity, negative = inhibition” value is reported as -5.97%. With `COc1ccc(Cl)cc1C(=O)NNC(=S)NC1CCCC1` the “activity, negative = inhibition” value was -20.9%. In the case of `CSc1c(SCc2ccccc2)cnn(Cc2ccccc2)c1=O`, the Potency is reported as 7.08 µM (active). In the case of `COc1ccc(CSc2nnnn2-c2ccc(C(=O)O)cc2)cc1`, the “activity, negative = inhibition” value is reported as -2.54%. In the case of `CCOC(=O)C1(Cc2ccccc2C)CCCN(C(=O)c2ccc(COC)o2)C1` (stereo not drawn), the “activity, negative = inhibition” value is reported as 11.1%. In the case of `CCCCC(C(=O)OCC(=O)c1ccc(OC)cc1)N1C(=O)c2ccccc2C1=O` (stereo not drawn), the “activity, negative = inhibition” value is reported as 3.78%. With `COc1ccc(N)c(OC)c1` the “activity, negative = inhibition” value was -2.22%. In the case of `COCCNc1nc(-n2nc(C)cc2C)nc2sc3c(c12)CCCC3`, the Potency is reported as 3.16 µM (active). In the case of `O=C(NCCN1CCCC(O)C1)c1cc(COc2c(F)cccc2F)on1` (stereo not drawn), the “activity, negative = inhibition” value is reported as 1.48%. With `Cc1cccc2c1cnn2C(=O)CCC(=O)NC1CCCCC1` the “activity, negative = inhibition” value was 3.24%. In the case of `CSc1ncccc1C(=O)Nc1ccc(C)cn1`, the “activity, negative = inhibition” value is reported as 3.04%. In the case of `COc1cccc(CNC(=O)CCC2CCCN(C(=O)c3ccc(F)c(Cl)c3)C2)c1` (stereo not drawn), the “activity, negative = inhibition” value is reported as 0.579%. For `Cc1ccc(OCC(=O)NC(C)c2ccccc2)cc1C` (stereo not drawn), the “activity, negative = inhibition” value was 9.83%. For `COc1ccccc1-c1nnc(SCC(=O)Nc2ccccc2)o1`, the “activity, negative = inhibition” value was -26.6%. For `CC1=CC(C)(C)Nc2ccc(OC(=O)CN3C(=O)C4CCCCC4C3=O)cc21` (stereo not drawn), the Potency was 7.94 µM (active). With `Cc1cn([C@H]2CC(F)[C@@H](CO)O2)c(=O)[nH]c1=O` (stereo partly drawn) the “activity, negative = inhibition” value was 0.784%. For `C=C1/C(=C\C=C2\CCCC3(C)C2CCC3C(C)/C=C/C(O)C2CC2)CC(O)CC1O` (stereo not drawn), the Potency was 12.6 µM (active). With `Cc1nn(-c2ccccc2)c(C)c1C(=O)OCC(=O)NC(=O)NC1CCCCC1` the “activity, negative = inhibition” value was 1.2%. In the case of `COc1cccc(CN(C)C(=O)CC23CC4CC(CC(C4)C2)C3)c1OC`, the “activity, negative = inhibition” value is reported as -3.75%. For `CN(C)S(=O)(=O)c1ccc(C(=O)NCCN=C2NS(=O)(=O)c3ccccc32)cc1`, the “activity, negative = inhibition” value was -0.064%. With `Cc1n[nH]c(=O)n1-c1ccc(Oc2ccccc2)cc1` the Potency was 0.891 µM (active). In the case of `COc1cccc(NC(=S)NCCCN2CCOCC2)c1`, the “activity, negative = inhibition” value is reported as -18%. For `COc1ccccc1OCC(=O)Nc1c2c(nn1-c1ccc(F)cc1)CS(=O)(=O)C2`, the “activity, negative = inhibition” value was -19.6%. In the case of `CN(c1cccc(NC(=O)c2ccc(CN3CCc4ccccc4C3)cc2)c1)S(C)(=O)=O`, the “activity, negative = inhibition” value is reported as -3.37%. With `O=C(NCCCN1CCOCC1)c1cc(-c2ccccc2F)no1` the “activity, negative = inhibition” value was -7.28%.
% is set by controls: 0 for no effect and ±100 for the full control effect; potency is the fitted concentration of half-maximal effect.
